Inconclusive results are not listed. A call without a number means that no potency is given here. The source made the active and inactive calls. Calls follow the shape of the full dose curve.
Assay: Nuclear factor erythroid 2-related factor 2/antioxidant responsive element (Nrf2/ARE) small molecule agonists: luciferase reporter gene qHTS assay in human keratinocytes (AID 1919969); also: nearly all actives have a fitted effect of over 35% in size
Details: KeratinoSens HaCaT ARE-luciferase, luminescence, 24 h; series mostly up to 92.4 µM
Description: National Center for Advancing Translational Sciences [NCATS]
Division of Preclinical Innovation [DPI]
U.S. Environmental Protection Agency [EPA]
National Institutes of Environmental Health Sciences [NIEHS]
National Toxicology Program [NTP]
U.S. Food and Drug Administration [FDA]
Oxidative stress has been implicated in the pathogenesis of a variety of diseases ranging from cancer to neurodegeneration. The antioxidant response element (ARE) signaling pathway plays an important role in the amelioration of oxidative stress. The KeratinoSens (Givaudan, Switzerland) is an in vitro test method which quantifies luciferase induction as a measure of activation of Keap1-Nrf2-antioxidationt/electrophile response element (ARE) dependant pathway in HaCaT human keratinocytes stably transfected with a selectable plasmid. The KeratinoSens assay is a cell-based assay with a reporter cell line to detect potential skin sensitizers by their ability to induce the Nrf2/ARE-response. The activation of the report gene under culture conditions can be detected by ONE-Glo Luciferase Assay System (Promega, Madison, WI). This cell line has been used to screen the Tox21 10K compound library to identify agonists that induce oxidative stress. The cytotoxicity of the Tox21 compound library against the KS-ARE cell line was tested in parallel by measuring the cell viability using CellTiter- Fluor assay system (Promega, Madison, WI) in the same wells.
HaCaT derived cell line KeratinoSens were dispensed at 1,500 cells/5uL/well in 1536-well white wall/solid bottom plates using a Multidrop Combi (ThermoFisher Scientific, Waltham, MA) dispenser. After the assay plates were incubated at 37 C/5% CO2 for 5 h, 23 nL of compounds dissolved in DMSO, positive controls or DMSO only was transferred to the assay plate by a pintool workstation (Kalypsys, San Diego, CA). The plates were incubated at 37 C/5% CO2 for 23 h, followed by addition of 1uL/well of CellTiter-Fluor reagent into the assay plates using a Flying Reagent Dispenser (Aurora Discovery, San Diego, CA) for cell viability readout that measures cytotoxicity. After 1 h incubation at 37 C/5% CO2 the fluorescence intensity was measured using a ViewLux (PerkinElmer, Shelton, CT) plate reader. Then 4uL/well of One-Glo were added using a Flying Reagent Dispenser. After the plates were incubated at room temperature for 30 min, the luminescence intensity in the assay plates was measured using ViewLux plate reader.
Potency is read from the fitted curve at half-maximal effect.

| SMILES | Potency |
| --- | --- |
| CCn1c2ccccc2c2cc([N+](=O)[O-])ccc21 | inactive |
| Nc1ccc(S(=O)(=O)NC(=O)c2ccccc2)cc1 | inactive |
| CC(=O)OC1CCCCC1 | inactive |
| CCCCCCC(CCCCCCCCCCC(=O)OCC(COC(C)=O)OC(C)=O)OC(C)=O (stereo not given) | inactive |
| CCOc1cccc(N)c1 | inactive |
| CCCC1CCC(=O)O1 (stereo not given) | inactive |
| NCCOCCOCCN | inactive |
| C#CCN[C@@H]1CCc2ccccc21 | inactive |
| Cc1cc(CCCOc2c(C)cc(-c3noc(C(F)(F)F)n3)cc2C)on1 | 11.9 µM (active) |
| CCCCCOc1ccc(C2SC(=O)NC2=O)cc1OCC (stereo not given) | inactive |
| CC(C)c1ccc2oc3nc(N)c(C(=O)O)cc3c(=O)c2c1 | 0.944 µM (active) |
| CC(=O)CCc1ccc(O)cc1 | inactive |
| CC(C)CCCCCCOC(=O)c1ccc(C(=O)OCCCCCCC(C)C)c(C(=O)OCCCCCCC(C)C)c1 | inactive |
| NNc1nnc(NN)c2ccccc12 | inactive |
| CCOc1cc([N+](=O)[O-])c(OCC)cc1N1CCOCC1 | inactive |
| CC1OCCC1=O (stereo not given) | inactive |
| CCCCCCCCCCCCN1CCOCC1 | inactive |
| Cc1[nH]cnc1CN1CCc2c(c3ccccc3n2C)C1=O | inactive |
| Cc1ccc(S(=O)(=O)NC(=O)NN2CC3CCCC3C2)cc1 (stereo not given) | inactive |
| O=C1OC(=O)C2CCCCC12 (stereo not given) | inactive |

| SMILES | Potency |
| --- | --- |
| CC1COc2c(N3CCN(C)CC3)c(F)cc3c(=O)c(C(=O)O)cn1c23 (stereo not given) | inactive |
| N#Cc1ccc(C/C(=N/NC(=O)Nc2ccc(OC(F)(F)F)cc2)c2cccc(C(F)(F)F)c2)cc1 | inactive |
| Cc1[nH]c(=O)c(C#N)cc1-c1ccc2nccn2c1 | inactive |
| CC(C)(c1cc(Br)c(OCCO)c(Br)c1)c1cc(Br)c(OCCO)c(Br)c1 | inactive |
| CCc1ccc(C(=O)C(C)CN2CCCCC2)cc1 (stereo not given) | inactive |
| C[C@]12C=CC(=O)C=C1[C@@H](F)C[C@@H]1[C@@H]2[C@@H](O)C[C@@]2(C)[C@H]1CC[C@]2(O)C(=O)CO | inactive |
| CC(=O)CC(=O)Nc1ccc(C)cc1C | inactive |
| CCC(=O)O[C@]1(C(=O)CCl)[C@@H](C)C[C@H]2[C@@H]3CCC4=CC(=O)C=C[C@]4(C)[C@@]3(F)[C@@H](O)C[C@@]21C | inactive |
| Cc1ccc2ccccc2n1 | inactive |
| Cc1cn([C@@H]2O[C@H](CO)[C@@H](O)[C@@H]2F)c(=O)[nH]c1=O | inactive |
| CC(C(=O)O)c1ccc(-c2ccccc2)c(F)c1 (stereo not given) | inactive |
| COc1ccc(NS(=O)(=O)c2ccc(N)cc2)nn1 | inactive |
| O=C(/C=C/c1ccc(O)c(O)c1)O[C@@H]1C[C@](O)(C(=O)O)C[C@@H](O)[C@H]1O | inactive |
| NCCCCCC(=O)O | inactive |
| BrC(Br)C(Br)Br | inactive |
| CCC(CC)(CC(=O)Nc1cccc(/C=C/c2nc(C3CCC3)cs2)c1)C(=O)O | inactive |
| Cc1ccsc1/C=C/C1=NCCCN1C | inactive |
| N=C1N=C(N)c2ccccc21 | 27.3 µM (active) |
| Nc1c2c(nc3c1CCC3)CCCC2 | inactive |
| O=C(c1ccc(O)cc1)c1ccc(O)cc1 | inactive |
